Results as given in PubChem BioAssay (EPA / NIEHS).
Values joined by “and” are separate entries in the source; they are usually repeats but may differ in a detail not shown here. Equal values may be shown once. Some compounds were tested as several samples or in several runs, with calls that do not always agree. Active and inactive are the calls of the source. Rule for the calls: active = hit-call score of the fitted dose curve at least 0.9, where 1 is the maximum; inactive = score below 0.9.

How the values were obtained:
[1] = BSK_CASM3C_SRB: Viability Assessment in the BioMAP Diversity Plus: CASM3C Assay (AID 2283050); details: primary human coronary artery smooth muscle cells;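 note: total protein by SRB staining as cytotoxicity measure in parallel cultures; cells exposed to compound for 24 h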
[2] = read-out: Thrombomodulin, THBD (gene 7056); assay: BSK_CASM3C_Thrombomodulin: BioMAP Diversity Plus: CASM3C Assay for Thrombomodulin Biomarker Activity (AID 2283051); details: primary human coronary artery smooth muscle cells; actives raise or lower the signal;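 note: thrombomodulin protein level measured by ELISA 24 h after dosing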
[3] = read-out: Tissue Factor, F3 (gene 2152); assay: BSK_CASM3C_TissueFactor: BioMAP Diversity Plus: CASM3C Assay for Tissue Factor Biomarker Activity (AID 2283052); details: primary human coronary artery smooth muscle cells; actives raise or lower the signal;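 note: cell surface tissue factor protein level read by ELISA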
[4] = read-out: Interferon-gamma inducible Protein 10 (IP10), CXCL10 (gene 3627); assay: BSK_hDFCGF_IP10: BioMAP Diversity Plus: hDFCGF Assay for Interferon-gamma inducible Protein 10 (IP10) Biomarker Activity (AID 2283053); details: primary human foreskin fibroblasts; actives raise or lower the signal
How it was run: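 ELISA read-out of IP-10 (CXCL10) from primary human skin fibroblasts, 24 h after compound addition. Gain or loss of signal versus DMSO baseline, bidirectional curve fitting.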

[5] = read-out: Urokinase-type plasminogen activator receptor (uPAR), PLAUR (gene 5329); assay: BSK_CASM3C_uPAR: BioMAP Diversity Plus: CASM3C Assay for Urokinase-type plasminogen activator receptor (uPAR) Biomarker Activity (AID 2283054); details: primary human coronary artery smooth muscle cells; actives raise or lower the signal;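 note: cell-surface uPAR protein level quantified by ELISA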
[6] = read-out: Vascular cell adhesion molecule 1 (VCAM1), VCAM1 (gene 7412); assay: BSK_CASM3C_VCAM1: BioMAP Diversity Plus: CASM3C Assay for Vascular cell adhesion molecule 1 (VCAM1) Biomarker Activity (AID 2283055); details: primary human coronary artery smooth muscle cells; actives raise or lower the signal;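 note: VCAM-1 protein level quantified by ELISA on the cells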
[7] = read-out: Collagen III, COL3A1 (gene 1281); assay: BSK_hDFCGF_CollagenIII: BioMAP Diversity Plus: hDFCGF Assay for Collagen III Biomarker Activity (AID 2283056); details: primary human foreskin fibroblasts; actives raise or lower the signal
How it was run: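 ELISA read-out of collagen III from human skin fibroblast cultures sampled 24 h post-dosing. Values were derived by bidirectional fitting relative to the DMSO vehicle control.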

[8] = read-out: Epidermal growth factor receptor (EGFR), EGFR (gene 1956); assay: BSK_hDFCGF_EGFR: BioMAP Diversity Plus: hDFCGF Assay for Epidermal growth factor receptor (EGFR) Biomarker Activity (AID 2283057); details: primary human foreskin fibroblasts; actives raise or lower the signal
How it was run: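 ELISA readout of EGFR on human dermal fibroblasts (primary foreskin cells), 24 h post-dosing; bidirectional curve fit vs DMSO baseline, gain or loss of signal scored.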

[9] = read-out: Interleukin-8 (IL8), CXCL8 (gene 3576); assay: BSK_hDFCGF_IL8: BioMAP Diversity Plus: hDFCGF Assay for Interleukin-8 (IL8) Biomarker Activity (AID 2283058); details: primary human foreskin fibroblasts; actives raise or lower the signal
How it was run: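 Cells used are human skin primary fibroblasts. Chemical is added, cultures run 24 h, then IL-8 is quantified by ELISA, and gain or loss versus DMSO control is fitted in both directions.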

[10] = BSK_hDFCGF_Proliferation: Cell Proliferation Assessment in the BioMAP Diversity Plus: hDFCGF Assay (AID 2283059); details: primary human foreskin fibroblasts;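 note: curves fitted for both rise and fall of signal versus DMSO baseline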
How it was run: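 Primary human foreskin fibroblasts, sub-confluent; […]; 10% TCA fix, 0.1% SRB stain, A560 total protein. Gain/loss fitted bidirectionally vs DMSO control.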

[11] = read-out: Macrophage colony-stimulating factor (MCSF), CSF1 (gene 1435); assay: BSK_hDFCGF_MCSF: BioMAP Diversity Plus: hDFCGF Assay for Macrophage colony-stimulating factor (MCSF) Biomarker Activity (AID 2283060); details: primary human foreskin fibroblasts; actives raise or lower the signal
How it was run: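 Primary human foreskin fibroblasts dosed with chemical; 24 h later, M-CSF quantified by ELISA; curves fitted in both directions vs DMSO negative control.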

[12] = BSK_hDFCGF_SRB: Viability Assessment in the BioMAP Diversity Plus: hDFCGF Assay (AID 2283061); details: primary human foreskin fibroblasts;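 note: cells exposed to compound for 24 h before the read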
How it was run: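 Readout is SRB absorbance at 560 nm, reflecting total protein in parallel cultures of human foreskin fibroblasts harvested 24 h after chemical dosing. Activity was fitted bidirectionally relative to DMSO.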

[13] = read-out: TIMP metallopeptidase inhibitor 1 (TIMP1), TIMP1 (gene 7076); assay: BSK_hDFCGF_TIMP1: BioMAP Diversity Plus: hDFCGF Assay for TIMP metallopeptidase inhibitor 1 (TIMP1) Biomarker Activity (AID 2283062); details: primary human foreskin fibroblasts; actives raise or lower the signal
How it was run: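 Human skin fibroblasts (primary), hDFCGF system; compound exposure 24 h; TIMP-1 by ELISA; bidirectional fit vs DMSO negative control; overt cytotoxicity by SRB in parallel wells.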

[14] = read-out: Monokine induced gamma interferon (MIG), CXCL9 (gene 4283); assay: BSK_hDFCGF_MIG: BioMAP Diversity Plus: hDFCGF Assay for Monokine induced gamma interferon (MIG) Biomarker Activity (AID 2283063); details: primary human foreskin fibroblasts; actives raise or lower the signal
How it was run: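 Chemicals were added to primary human foreskin fibroblast cultures, which were sampled 24 h later. MIG levels were then quantified by ELISA and responses fitted in both directions relative to DMSO.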

[15] = read-out: Vascular cell adhesion molecule 1 (VCAM1), VCAM1 (gene 7412); assay: BSK_hDFCGF_VCAM1: BioMAP Diversity Plus: hDFCGF Assay for Vascular cell adhesion molecule 1 (VCAM1) Biomarker Activity (AID 2283065); details: primary human foreskin fibroblasts; actives raise or lower the signal;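 for AC50: VCAM-1 protein level quantified by ELISA after 24 h chemical exposure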
How it was run: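 Human foreskin fibroblast primary cells, chemical exposure 24 h; VCAM-1 by ELISA; bidirectional fit, DMSO = negative control/baseline.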

[16] = read-out: Plasminogen activator inhibitor-1 (PAI1), SERPINE1 (gene 5054); assay: BSK_hDFCGF_PAI1: BioMAP Diversity Plus: hDFCGF Assay for Plasminogen activator inhibitor-1 (PAI1) Biomarker Activity (AID 2283066); details: primary human foreskin fibroblasts; actives raise or lower the signal
How it was run: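 ELISA readout of PAI-1 from primary human skin fibroblast cultures, 24 h after compound addition. Gain or loss of signal was fitted bidirectionally against DMSO baseline.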

[17] = read-out: Intercellular Adhesion Molecule 1 (ICAM1), ICAM1 (gene 3383); assay: BSK_KF3CT_ICAM1: BioMAP Diversity Plus: KF3CT Assay for Intercellular Adhesion Molecule 1 (ICAM1) Biomarker Activity (AID 2283067); details: primary human keratinocytes with fibroblasts; actives raise or lower the signal
How it was run: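 ICAM-1 levels are measured by ELISA 24 h after dosing a primary human co-culture of keratinocytes and foreskin fibroblasts. Activity in either direction is fitted relative to DMSO vehicle.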

[18] = read-out: Interferon-gamma inducible Protein 10 (IP10), CXCL10 (gene 3627); assay: BSK_KF3CT_IP10: BioMAP Diversity Plus: KF3CT Assay for Interferon-gamma inducible Protein 10 (IP10) Biomarker Activity (AID 2283068); details: primary human keratinocytes with fibroblasts; actives raise or lower the signal
How it was run: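 In a primary skin co-culture of keratinocytes and fibroblasts, IP-10 is quantified by ELISA at 24 h after dosing. SRB staining of parallel wells monitors overt toxicity. Curves are fitted both directions against DMSO.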

[19] = BSK_KF3CT_SRB: Viability Assessment in the BioMAP Diversity Plus: KF3CT Assay (AID 2283069); details: primary human keratinocytes with fibroblasts;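 note: total protein by sulforhodamine B staining as a cytotoxicity measure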
How it was run: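 SRB read-out at 560 nm (0.1% stain, TCA-fixed cells) gauges overt cytotoxicity in a human skin keratinocyte–fibroblast co-culture 24 h post-dosing. Signal change was fitted bidirectionally relative to DMSO control.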

[20] = read-out: Matrix Metallopeptidase 1 (MMP1), MMP1 (gene 4312); assay: BSK_hDFCGF_MMP1: BioMAP Diversity Plus: hDFCGF Assay for Matrix Metallopeptidase 1 (MMP1) Biomarker Activity (AID 2283064); details: primary human foreskin fibroblasts; actives raise or lower the signal
How it was run: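 ELISA read-out of MMP1 from human foreskin fibroblasts (primary skin cells), 24 h post-dose. Gain or loss of signal was fitted bidirectionally versus DMSO negative control; cytotoxicity was checked by SRB in parallel cultures.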

Measured: AC50

O=C=NCc1cccc(CN=C=O)c1
inactive: [1] | [2] | [3] | [4] | [5] | [6] | [7] | [8] | [9] | [10] | [11] | [12] | [13] | [14] | [15] | [16] | [17] | [18] | [19]

O=C(Cl)C(F)(F)C(F)(F)C(F)(F)C(F)(F)C(F)(F)C(F)(F)F
active: [8] 2.04 µM
inactive: [1] | [2] | [3] | [4] | [5] | [6] | [7] | [8] | [9] | [10] | [11] | [12] | [13] | [14] | [15] | [16] | [17] | [19]

O=C(O)C(F)(F)OC(F)(F)C(F)(F)OC(F)(F)C(F)(F)OC(F)(F)F
inactive: [1] | [2] | [3] | [4] | [5] | [6] | [7] | [8] | [9] | [10] | [11] | [12] | [13] | [14] | [20] | [15] | [16] | [17] | [19]

Cc1cc(O)c(C(C)(C)C)cc1C(C)(C)C
inactive: [8] | [9]
active: [1] 4.99 µM | [2] 12 µM | [3] 3.61 µM | [4] 6.51 µM | [5] 8.38 µM | [6] 4.81 µM | [7] 1.92 µM | [10] 1.78 µM | [11] 5.42 µM | [12] 5.28 µM | [13] 4.03 µM | [14] 9.12 µM | [20] 6.54 µM | [15] 5.41 µM | [16] 4.51 µM | [17] 2.89 µM | [19] 2.33 µM

NC(O)(C(F)(F)F)C(F)(F)F
inactive: [1] | [2] | [3] | [4] | [5] | [6] | [7] | [8] | [9] | [10] | [11] | [12] | [13] | [14] | [15] | [16] | [17] | [19]

O=S(=O)(O)CCC(F)(F)C(F)(F)C(F)(F)C(F)(F)C(F)(F)C(F)(F)C(F)(F)C(F)(F)F
inactive: [1] | [2] | [3] | [4] | [5] | [6] | [7] | [8] | [9] | [10] | [11] | [13] | [14] | [15] | [16] | [17] | [19]
active: [12] 54.3 µM and 24.7 µM

CC(C)(C)c1cc(CCC(=O)NCCCCCCNC(=O)CCc2cc(C(C)(C)C)c(O)c(C(C)(C)C)c2)cc(C(C)(C)C)c1O
inactive: [1] | [2] | [3] | [4] | [5] | [6] | [7] | [8] | [9] | [10] | [11] | [12] | [13] | [14] | [15] | [16] | [17] | [18] | [19]

O=C(c1ccccc1)c1ccc(O)cc1O
active: [3] 13.6 µM
inactive: [1] | [2] | [4] | [5] | [6] | [7] | [8] | [9] | [10] | [11] | [12] | [13] | [14] | [20] | [15] | [16] | [17] | [19]

O=C(O)C(F)(F)C(F)(F)C(F)(F)OC(F)(C(F)(F)F)C(F)(F)F
inactive: [1] | [2] | [3] | [4] | [5] | [6] | [7] | [8] | [9] | [10] | [11] | [12] | [13] | [14] | [20] | [15] | [16] | [17] | [19]

CCOC(C=C(C)CCC=C(C)C)OCC
inactive: [2] | [8] | [9] | [17]
active: [1] 32.1 µM | [3] 28.6 µM | [4] 29.8 µM | [5] 31.4 µM | [6] 25.7 µM | [7] 29 µM | [10] 32.2 µM | [11] 32.8 µM | [12] 33.2 µM | [13] 20 µM | [14] 27.3 µM | [20] 32.4 µM | [15] 20 µM | [16] 20 µM | [19] 34.8 µM

O=C(Cl)C(F)(F)C(F)(F)C(F)(F)C(F)(F)C(F)(F)C(F)(F)C(F)(F)F
active: [13] 26.4 µM
inactive: [1] | [2] | [3] | [4] | [5] | [6] | [7] | [8] | [9] | [10] | [11] | [12] | [13] | [14] | [15] | [16] | [17] | [18] | [19]
